Assay outcomes deposited in PubChem by several laboratories.
This is a sample that favours compounds with a hit; in the whole collection about 0.73% have one here.
TcdB GH inh: inhibitors of Clostridioides difficile toxin B glycohydrolase; P18177; TcdB glycohydrolase enzymatic assay, plate reader; inhibition, % at 9.99 µM; 350,000 compounds, 0.24% hits; in the data active means inhibition above about 10%
BH1578 lux ind: induces V. cholerae light production without autoinducers; V. cholerae BH1578 lux reporter, luminescence, 6 h; activation, % at 18.7 µM; 350,000 compounds, 0.16% hits; AID 588436; in the data active means activation mostly above about 9.7%, no sharp cut-off
BioA inh: BioA (M. tuberculosis) enzyme inhibition; purified M. tuberculosis BioA enzyme, plate reader; inhibition, % at 9.99 µM; 360,000 compounds, 0.096% hits; in the data active means inhibition above about 40%
DUSP3 inh: blocks human VHR1 dual specificity phosphatase; 290,000 compounds, 0.52% hits; P51452; inhibition, % at 13.3 µM; recombinant VHR phosphatase, pNPP absorbance; in the data active means inhibition above about 50%
Y pestis TopoI: blocks Yersinia pestis topoisomerase I activity; activity, % at 10 µM; 360,000 compounds, 0.064% hits; Y. pestis Topo-I cleavage product accumulation, plate reader; in the data active means activity above about 50%, passing the limit was not always enough
* marks the source's active call; other numbers are inactive results.

Screening COc1cc2c(cc1O)CC[n+]1cc3c(OC)c(OC)ccc3cc1-2 returned TcdB GH inh 13*, BH1578 lux ind inactive, BioA inh 3, DUSP3 inh 9 and Y pestis TopoI -8.
Screening CCOc1cc(C(=O)NCc2ccc(C)cc2)ccc1OCC(=O)N1CCOCC1 returned TcdB GH inh 0, BH1578 lux ind inactive, DUSP3 inh 51* and Y pestis TopoI 3.
For CN(C)C(=O)N1CCN(c2nc(-c3ccccc3)cs2)CC1 the results were TcdB GH inh -1, BH1578 lux ind 2, BioA inh 6, DUSP3 inh 53* and Y pestis TopoI 20.
Screening C[C@@H](CSc1ccc(Br)cc1)CN1CC[C@H](NC(=O)OCc2ccccc2)CCC1=O returned TcdB GH inh 0, BH1578 lux ind 0, BioA inh -2 and Y pestis TopoI 19.
For C[C@@H]1CN([C@H](C)CO)C(=O)c2cccc(NC(=O)Nc3ccc4c(c3)OCO4)c2O[C@@H]1CN(C)C(=O)Nc1ccc(F)cc1 the results were BioA inh -1.
For COc1ccc(NS(=O)(=O)c2ccc(S(=O)(=O)N3CCOCC3)cc2)cc1 the results were TcdB GH inh 1, BH1578 lux ind 0, BioA inh 2, DUSP3 inh 7 and Y pestis TopoI -14.
COc1ccc(N2C(=O)C3C4C=CC(C5CC45)C3C2=O)c([N+](=O)[O-])c1 (stereo not drawn) was read as BH1578 lux ind 17*, BioA inh 0, DUSP3 inh 15 and Y pestis TopoI -5.
Screening O=C(OCn1nnc2ccccc2c1=O)c1cc2ccccc2o1 returned TcdB GH inh 13*, BH1578 lux ind 0, BioA inh -1, DUSP3 inh 6 and Y pestis TopoI 3.
`OCCNc1nc(Nc2ccc(Br)cc2)nc2ccccc12` gave TcdB GH inh 1 and DUSP3 inh 20.
`COc1ccc(CC(=O)Oc2cc(C)ccc2C)cc1` gave TcdB GH inh 0, BH1578 lux ind inactive, DUSP3 inh 58* and Y pestis TopoI 8.
CCCCCCn1c(C(C)NC(=O)c2ccco2)nc2ccccc21 (stereo not drawn) was read as BH1578 lux ind -1, BioA inh 1, DUSP3 inh 54* and Y pestis TopoI 18.
For CC(C)(C)NC(=O)C(c1ccncc1)N(Cc1cccs1)C(=O)Cn1nnc(-c2ccc(F)cc2)n1 (stereo not drawn) the results were BH1578 lux ind 0, BioA inh -2, DUSP3 inh 53* and Y pestis TopoI 3.
CC(=O)N(C)C[C@H]1Oc2ncc(-c3ccccc3C)cc2C(=O)N([C@@H](C)CO)C[C@H]1C was read as TcdB GH inh 2 and BioA inh 0.
Screening C=CCC(C(=O)OC)(C(=O)OC)c1ccc([N+](=O)[O-])cn1 returned BH1578 lux ind -1, BioA inh 1, DUSP3 inh 52* and Y pestis TopoI 4.
`CN(C(=O)c1ccc2c(=O)n3c(nc2c1)CCCCC3)c1ccccc1` gave BH1578 lux ind inactive, BioA inh -2, DUSP3 inh 53* and Y pestis TopoI -3.
`CO[C@@H]1CN(C)C(=O)c2ccc(NC(=O)C3CCC3)cc2OC[C@@H](C)N(C(=O)NC(C)C)C[C@H]1C` gave TcdB GH inh 0 and BioA inh 0.
`COCC(=O)Nc1ccc2c(c1)C(=O)N(C)C[C@@H](OC)[C@@H](C)CN(CC1CCCCC1)[C@H](C)CO2` gave TcdB GH inh 0 and BioA inh 12.
`CN(C)C(=O)C[C@@H]1C[C@@H]2c3cc(NC(=O)NC4CCCC4)ccc3O[C@@H]2[C@H](CO)O1` gave TcdB GH inh 1 and BioA inh 0.
Screening O=C(NCc1ccc2c(c1)OCO2)Nc1cccc(Cl)c1 returned TcdB GH inh 1, BH1578 lux ind 0, BioA inh -1, DUSP3 inh 59* and Y pestis TopoI 0.
For CSc1ccc(C(=O)C2CCCN(C)C2)cc1 (stereo not drawn) the results were TcdB GH inh -1, BH1578 lux ind inactive, DUSP3 inh 53* and Y pestis TopoI 1.
For Cc1n[nH]c(C)c1CCN(C)Cc1cn(C)nc1-c1ccc2c(c1)OCCO2 the results were TcdB GH inh 1, BH1578 lux ind inactive, BioA inh -1, DUSP3 inh 4 and Y pestis TopoI 6.
For Cc1nn(C)c(C(=O)N/N=C/c2ccncc2)c1Cl the results were TcdB GH inh 2, BH1578 lux ind 0, BioA inh 7, DUSP3 inh -9 and Y pestis TopoI -3.
For CCCCn1nnnc1NCc1cccnc1 the results were BH1578 lux ind inactive, BioA inh -2, DUSP3 inh 23 and Y pestis TopoI -5.
`Cc1ccc(-c2nnc(SCC(=O)Nc3ccc4c(c3)oc3ccccc34)n2C)c(Cl)c1` gave BH1578 lux ind 3, BioA inh -3, DUSP3 inh 59* and Y pestis TopoI 1.
`O=C(C[C@@H]1C[C@@H]2c3cc(NC(=O)C4CCOCC4)ccc3O[C@@H]2[C@H](CO)O1)NCc1ccc(Oc2ccccc2)cc1` gave TcdB GH inh 0 and BioA inh -4.
For COC(=O)[C@@]12CCCCN1[C@H](c1ccc(-c3ccccc3)c(OC)c1)[C@H]1C(=O)N(C)C(=O)[C@H]12 the results were TcdB GH inh 12*, BH1578 lux ind inactive, BioA inh -2 and Y pestis TopoI 5.
Screening CCCCn1c(N)c(N(CC)C(=O)c2cccs2)c(=O)[nH]c1=O returned TcdB GH inh 11*, BH1578 lux ind inactive, BioA inh -2 and Y pestis TopoI -2.
Screening Nc1c(N(CCC2=CCCCC2)C(=O)CCCOc2ccccc2)c(=O)[nH]c(=O)n1Cc1ccccc1 returned TcdB GH inh 1, BH1578 lux ind -2, BioA inh -1 and Y pestis TopoI 24.
For CC(C)(C)N1[C@@H](CC(=O)O)c2cc(C(F)(F)F)ccc2S1(=O)=O the results were TcdB GH inh 12*, BH1578 lux ind inactive, BioA inh -3 and Y pestis TopoI 4.
For NNC(=O)c1ccccc1OCCOc1ccccc1 the results were TcdB GH inh 2, BH1578 lux ind 0, BioA inh 0, DUSP3 inh 55* and Y pestis TopoI 34.
`CCCCn1c(CN2CCN(C(=O)c3ccco3)CC2)nc2c1c(=O)n(C)c(=O)n2C` gave TcdB GH inh 10*, BH1578 lux ind inactive, BioA inh 1, DUSP3 inh 5 and Y pestis TopoI -2.
Screening O=C(Nc1cccnc1)c1cccc(S(=O)(=O)Nc2cccc(Cl)c2)c1 returned TcdB GH inh 0, BH1578 lux ind -1, BioA inh 8 and Y pestis TopoI -6.
For CCN(CC)c1ccc(Nc2nc(-c3cccnc3)cs2)cc1 the results were TcdB GH inh 2, BH1578 lux ind 2, BioA inh 3, DUSP3 inh 57* and Y pestis TopoI 8.
